Bioassay records: PubChem BioAssay, National Center for Advancing Translational Sciences (NCATS)
DT40 TDP1 CPT = growth inhibition of DT40 Tdp1-/-;hTDP1 cells with camptothecin (screen for TDP1 inhibitors) | chicken DT40 Tdp1-/-;hTDP1 cells + 20 nM CPT, ATP luminescence, 48 h | Potency, µM (series often up to 46.2 µM), most hits filed as inhibitors | 12% of 420,000 active; further: nearly all actives have a fitted effect of over 55% in size
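Cell growth measured by CellTiter-Glo luminescence after a minimum 48 h, 37 C compound exposure with 20 nM CPT in Tdp1-knockout DT40 cells stably expressing hTDP1, seeded 400/well; qHTS titration format.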
HT1080 IDH1KD tx = kills HT-1080 cells with IDH1 knockdown | HT-1080 IDH1 knockdown viability, ATP luminescence, 48 h | Potency, µM (doses to about 46.1 µM), hits mostly cytotoxic | 2% of 360,000 active | AID 686971
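Knockdown cells (IDH1KD HT-1080) received compounds 2 h after plating at 750 cells/well and were kept 48 h at 37 °C in 5% FBS RPMI. A CellTiter-Glo luminescence read gave % activity for curve fitting.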
HT1080NT lethal = kills 2HG-producing HT-1080-NT fibrosarcoma cells | HT-1080-NT fibrosarcoma viability, CellTiter-Glo ATP luminescence, 48 h | Potency, µM (top dose mostly 46.1 µM), usual class: cytotoxic | 1.6% of 360,000 active | AID 686970;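 further: NT is the 2HG producing partner of a matched IDH1 knockdown line; nearly all actives have a fitted effect of over 55% in size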
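Fibrosarcoma NT cells, 750 per well in 5% FBS RPMI, were exposed to compound for 48 hours. Viability: CellTiter-Glo luminescence.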
TDP1 cell noCPT = qHTS for Inhibitors of human tyrosyl-DNA phosphodiesterase 1 (TDP1): qHTS in cells in absence of CPT; DT40 Tdp1-/- hTDP1 cells, no CPT, ATP luminescence, 48 h; Potency, µM (series often up to 46.2 µM), most hits filed as inhibitors; 15% of 420,000 active; further: nearly all actives have a fitted effect of over 55% in size
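Seeded 400 DT40-hTDP1 cells/well (vehicle DMSO, no 20 nM CPT); pinned compounds; ≥48 hr at 37 °C; CellTiter-Glo luminescence as viability measure.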
12-LOX inh = inhibitors of human 12S-lipoxygenase ALOX12; 1.1% of 580,000 active; purified 12hLO, xylenol orange hydroperoxide absorbance; P18054; Potency, µM (doses to about 108 µM), most hits filed as inhibitors; AID 1671190
Target sequence (P18054 whole entry, looked up): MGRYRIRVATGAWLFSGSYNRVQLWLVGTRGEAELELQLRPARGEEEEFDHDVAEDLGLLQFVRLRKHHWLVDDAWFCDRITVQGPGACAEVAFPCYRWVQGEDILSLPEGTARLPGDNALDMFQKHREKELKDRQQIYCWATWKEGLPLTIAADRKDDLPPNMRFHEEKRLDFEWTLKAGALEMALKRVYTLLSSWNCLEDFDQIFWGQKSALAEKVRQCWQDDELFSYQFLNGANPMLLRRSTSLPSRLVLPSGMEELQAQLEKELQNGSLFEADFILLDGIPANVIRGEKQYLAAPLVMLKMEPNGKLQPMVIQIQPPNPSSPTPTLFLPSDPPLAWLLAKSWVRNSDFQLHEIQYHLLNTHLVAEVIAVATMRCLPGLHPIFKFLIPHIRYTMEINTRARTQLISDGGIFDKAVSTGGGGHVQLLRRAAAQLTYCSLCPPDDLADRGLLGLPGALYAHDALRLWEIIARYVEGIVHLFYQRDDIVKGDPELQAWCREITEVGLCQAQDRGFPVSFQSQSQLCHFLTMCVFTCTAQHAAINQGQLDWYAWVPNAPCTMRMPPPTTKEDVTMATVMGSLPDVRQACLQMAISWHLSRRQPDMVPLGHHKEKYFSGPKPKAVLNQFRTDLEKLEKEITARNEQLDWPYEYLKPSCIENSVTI
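Purified human 12hLO at 150 nM in 25 mM Hepes, 0.01% Triton X-100, pH 7.0, preincubated 15 min at room temperature with compound. Reaction started with 40 uM arachidonic acid, 30 min at room temperature. Hydroperoxide measured by Fe-xylenol orange, 573/405 nm absorbance ratio.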
IL1B secr inh = inflammasome signaling inhibition, IL-1 beta readout | THP-1 LPS/ATP IL-1B secretion, AlphaLISA, 16 h; hits give low values | activity change, % at 57.5 µM | 4.7% of 360,000 active; in the data active means activity change below about -50%; inconclusive means mostly about -30% to -49%
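THP-1 cells pretreated 1 hr with compounds (up to 57.5 uM final), then stimulated with LPS (250 ng/mL final) plus ATP (1.25 mM final); secreted IL-1B measured by AlphaLISA after 16 hr, decreased signal indicating inhibition.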
Each line names hits and unclear results; the compound was inactive in the other large screens. Only a selection was taken, and hits are over-represented in it overall. Unless noted, the call rests on the fitted dose curve; in most records, active means well fitted curve in the direction sought with a large enough effect; inconclusive means small, poorly fitted or top-dose-only effect, or another doubt; inactive means no such curve, though single readings can be large; an effect the other way counts as inactive or inconclusive.

Cc1nnc(N2CCCC(C(=O)NCc3ccccc3F)C2)c2nn(-c3ccccc3)c(C)c12 (stereo not drawn)	DT40 TDP1 CPT inconclusive
CCc1nc2c(OCC(=O)c3ccc(F)cc3)cccn2c1N(C)C(=O)c1ccc(OC)cc1	none
O=C1c2c(-c3ccc(Br)cc3)noc2CCN1Cc1cn(Cc2ccccc2)nn1	DT40 TDP1 CPT inconclusive, HT1080 IDH1KD tx inconclusive, HT1080NT lethal inconclusive, TDP1 cell noCPT 18.4µM
O=C1CC(c2ccccc2)N(C(=O)c2ccccn2)CCCCCN1 (stereo not drawn)	none (no result: DT40 TDP1 CPT, HT1080 IDH1KD tx, HT1080NT lethal, TDP1 cell noCPT, IL1B secr inh)
COc1cccc(NC(=S)/C(=C(\[O-])c2cc(C)n(-c3ccccc3F)c2C)[n+]2ccc(N(C)C)cc2)c1	DT40 TDP1 CPT 21µM, TDP1 cell noCPT 12µM, 12-LOX inh inconclusive
COc1ccc(/C=C/C(=O)Nc2cccc(S(=O)(=O)N3CCCC3)c2)cc1OC	DT40 TDP1 CPT inconclusive, TDP1 cell noCPT 21µM
CCc1nc2ccc(C(=O)NCc3cccs3)cn2c1N(CC)CCOC	DT40 TDP1 CPT inconclusive, TDP1 cell noCPT inconclusive
COc1ccc(CCNC(=O)Cn2c(-c3cccs3)cc3cc(F)ccc32)cc1OC	DT40 TDP1 CPT 7.3µM, TDP1 cell noCPT 9.2µM (no result: HT1080 IDH1KD tx, HT1080NT lethal, IL1B secr inh)
CC(C(=O)N1CCc2ccccc21)N1CCc2ccccc2C1 (stereo not drawn)	DT40 TDP1 CPT inconclusive, TDP1 cell noCPT inconclusive
O=C1CC(c2ccccc2)N(C(=O)CNC(=O)c2ccc(Cn3cncn3)o2)CCCCCN1 (stereo not drawn)	none (no result: DT40 TDP1 CPT, HT1080 IDH1KD tx, HT1080NT lethal, TDP1 cell noCPT, IL1B secr inh)
CN(C)c1ccc(N=Nc2ccccc2C(=O)OCC(=O)N(C)c2ccccc2)cc1	DT40 TDP1 CPT 21µM, TDP1 cell noCPT inconclusive
CCCc1noc(-c2ccn3c(CNC(=O)c4ccccc4Cl)nnc3c2)n1	12-LOX inh 40µM (no result: DT40 TDP1 CPT, HT1080 IDH1KD tx, HT1080NT lethal, TDP1 cell noCPT, IL1B secr inh)
Cc1ccc(Cc2ccccc2C(=O)N2CCC3(CC2)CNC(=O)C3)cc1F	none (no result: DT40 TDP1 CPT, HT1080 IDH1KD tx, HT1080NT lethal, TDP1 cell noCPT, IL1B secr inh)
CCc1nc2c(OCCC3CCCCC3)cccn2c1N(C)C(=O)COc1ccccc1	DT40 TDP1 CPT 16.4µM, TDP1 cell noCPT inconclusive, 12-LOX inh inconclusive
CC(=O)Nc1ccc(CN(C)Cc2ccc(-c3ccccc3)cc2)cc1	none (no result: DT40 TDP1 CPT, HT1080 IDH1KD tx, HT1080NT lethal, TDP1 cell noCPT, IL1B secr inh)
COc1ccc(O)c(/C=N/NC(=O)c2ccc(OCc3cccc(Br)c3)cc2)c1	DT40 TDP1 CPT 4.6µM, HT1080 IDH1KD tx 5.2µM, HT1080NT lethal 1.6µM, TDP1 cell noCPT 5.8µM
CC(C)(C)c1ccc(C(=O)Nc2ccc(F)cc2)s1	TDP1 cell noCPT 15µM, IL1B secr inh -62
Cc1ccc(C)c2sc(N3CCN(C(=O)c4ccc([N+](=O)[O-])o4)CC3)nc12	DT40 TDP1 CPT 8.2µM, HT1080 IDH1KD tx inconclusive, HT1080NT lethal inconclusive, TDP1 cell noCPT inconclusive, IL1B secr inh -102.8
CN(C)c1ccc(CNC(=O)Cn2c(-c3cccs3)cc3cc(Cl)ccc32)cc1	DT40 TDP1 CPT inconclusive, TDP1 cell noCPT inconclusive (no result: HT1080 IDH1KD tx, HT1080NT lethal, IL1B secr inh)
C#CCCC[C@@H](/C=C/C(=O)OCC)NC(=O)C(F)(F)F	none (no result: DT40 TDP1 CPT, HT1080 IDH1KD tx, HT1080NT lethal, TDP1 cell noCPT, IL1B secr inh)
COc1cc(C2c3cc4c(cc3OC(N3CCCCC3)C2C)OCO4)cc(OC)c1O (stereo not drawn)	DT40 TDP1 CPT inconclusive, TDP1 cell noCPT inconclusive
CC(=O)c1ccc(NC(=O)Cn2cc(S(=O)(=O)Cc3cccc(Cl)c3)c3ccccc32)cc1	DT40 TDP1 CPT 23.1µM, TDP1 cell noCPT 23.1µM (no result: HT1080 IDH1KD tx, HT1080NT lethal, IL1B secr inh)
CC1(C(=O)NS(=O)(=O)c2cccc(F)c2)CCN1C(=O)Cc1cccs1 (stereo not drawn)	12-LOX inh inconclusive
COc1ccc2ccccc2c1C(=O)/C=C\c1ccoc1	DT40 TDP1 CPT inconclusive, TDP1 cell noCPT inconclusive, 12-LOX inh inconclusive, IL1B secr inh -56
O=C(Nc1ccc(Nc2ccccc2)cc1)c1ccc(Cl)cc1	DT40 TDP1 CPT 18µM, TDP1 cell noCPT 13µM, 12-LOX inh inconclusive, IL1B secr inh -62
CCOc1ccc(Nc2nc(SC)nc(-c3ccccc3)c2C#N)cc1	none (no result: DT40 TDP1 CPT, HT1080 IDH1KD tx, HT1080NT lethal, TDP1 cell noCPT, IL1B secr inh)
N#Cc1cccc(N=c2ssnc2Cl)c1	DT40 TDP1 CPT 3.3µM, TDP1 cell noCPT 6.5µM, 12-LOX inh inconclusive
